Only some compounds are listed: those with a hit (about 27% of all), similar ones and a draw of the others.
CYP2C9 inhib – human CYP2C9 inhibition | P11712 | CYP2C9 Supersomes, luciferin-H conversion, luminescence | inhibition, % at 5 µM | actives 20% (n = 96,000) | AID 777;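 active means blocking of liver enzyme CYP2C9 beyond about 50% at 5 µM, limit read from the data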
Target sequence (P11712 whole entry, looked up): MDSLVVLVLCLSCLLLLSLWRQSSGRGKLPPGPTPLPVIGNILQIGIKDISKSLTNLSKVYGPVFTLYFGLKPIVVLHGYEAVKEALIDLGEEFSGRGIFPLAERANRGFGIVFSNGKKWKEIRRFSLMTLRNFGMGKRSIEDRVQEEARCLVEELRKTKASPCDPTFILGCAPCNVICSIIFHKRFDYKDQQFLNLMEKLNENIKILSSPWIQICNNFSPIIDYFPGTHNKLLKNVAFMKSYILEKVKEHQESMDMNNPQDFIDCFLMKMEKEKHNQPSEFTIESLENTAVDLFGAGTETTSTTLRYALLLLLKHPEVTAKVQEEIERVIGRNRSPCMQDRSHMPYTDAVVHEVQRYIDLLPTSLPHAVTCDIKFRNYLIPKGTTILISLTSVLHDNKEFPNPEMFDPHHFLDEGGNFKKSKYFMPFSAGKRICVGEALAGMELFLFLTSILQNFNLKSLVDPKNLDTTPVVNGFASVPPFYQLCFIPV
CYP2C19 activ – increases human CYP2C19 enzyme activity; 96,000 tested, under 10 active; recombinant CYP2C19, luciferin-H EGE luminescence; active compounds read high; 0 = fully inhibited enzyme, 1 = untreated enzyme; activation factor at 5 µM;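 active means activation factor of at least 2 at 5 µM in the primary screen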;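 further: 0 = wells with 2.5 mM tranylcypromine and 1 = vehicle-only wells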
CYP2C9 activ – increases human cytochrome P450 2C9 activity; activation factor at 5 µM; actives 1.4% (n = 96,000); recombinant CYP2C9, luciferin-H conversion, luminescence; active compounds read high; factor 1 = untreated enzyme, 0 = blocked; AID 1024;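 active means activation factor of 2 or more for CYP2C9 at a 5 µM dose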;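 further: 0 = sulfaphenazole-blocked wells and 1 = vehicle-only wells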
CYP2C19 inhib – blocks human cytochrome P450 2C19; inhibition, % at 5 µM; CYP2C19 Supersomes, luciferin-H EGE luminescence, 30 min; actives 21% (n = 96,000); P33261;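 active means CYP2C19 inhibition above a set limit at 5 µM in the primary screen, cut at about 50% in these data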;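 further: plate controls were negative control wells for no effect and 2.5 mM tranylcypromine positive control for full effect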
Cav3 T inh – human Cav3.2 channel inhibition, primary screen | Cav3.2-expressing cells, Fluo-4 calcium fluorescence FDSS; active compounds read low | B-score at 10 µM | actives 4% (n = 100,000) | AID 449739;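 active means single-dose well whose peak fluorescence ratio is a statistical outlier from its plate by either plate-standardised score or position-corrected B-score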
The depositor's hits bear a star; . = no result shown.

SMILES	CYP2C9 inhib	CYP2C19 activ	CYP2C9 activ	CYP2C19 inhib	Cav3 T inh
Cc1nc2ccc(NS(=O)(=O)c3ccc(C)c(C)c3)cc2s1	77*	0.7	0.2	33	-3.4
O=C(CN(C1CCCCC1)S(=O)(=O)c1ccc(Cl)cc1)NCCCO	31	0.4	0.7	60*	0.034
CCOC(=O)N1CCC(NC(=O)CCc2nc(-c3ccc(C)cc3)no2)CC1	73*	0.6	0.3	41	-0.0053
CCOc1ccc(C(=O)Nc2cc(=O)n(C)c(=O)n2C)cc1	.	.	.	.	0.25
c1ccc2nc3c(nc2c1)[nH]c1ccccc13	22	0.7	0.8	26	0.63
Cc1cccc(NC(=O)c2cc(S(=O)(=O)c3ccccc3)ccc2Cl)c1	94*	0.2	0.1	80*	-5.6*
CC(C)NC(=O)COC(=O)c1ccc(Oc2ccccc2)cc1	23	0.8	0.8	18	-0.41
c1ccc2c(c1)OCC(c1csc3ncnc(N4CCCC4)c13)O2 (stereo not drawn)	94*	0	0.1	99*	-5.1*
CCNC(=O)CN(CCc1ccccc1)S(=O)(=O)c1ccc(OC)cc1	88*	0	0.1	96*	1.4
Cn1c2ccccc2c2cnn(CC(=O)O)c(=O)c21	8	1	0.9	1	0.057
COc1ccc(C(=O)Nc2cccc(-c3nc4ncccc4o3)c2C)cc1	64*	0.9	0.4	13	-1
CCOC(=O)COc1ccc2cc(C(=O)OCC)c(=O)oc2c1	2	1.1	1	-5	.
CCOC(=O)c1ccc(NC(=O)CSc2nnnn2CCCO)cc1	44	0.4	0.6	58*	-0.35
CCOc1ccccc1C1C(C#N)=C(N)Oc2cc(N)ccc21 (stereo not drawn)	70*	0.2	0.3	76*	0.13
CC1=C(C(=O)OC(C)C)C(C)C(C(=O)OC(C)C)=C(C)N1	92*	0	0.1	100*	-3.5
Cc1noc(C)c1COc1cccc(C(=O)OCC(=O)N2CC(=O)Nc3ccccc32)c1	63*	0.4	0.4	59*	-2
CCOc1ccc(N=C(NC#N)SCC)cc1	.	.	.	.	0.53
N#CC1=C(SCc2ccccc2)NC(=O)CC1c1ccccc1 (stereo not drawn)	.	.	.	.	0.023
COc1ccc(N(C(=O)c2ccc(Br)o2)C2C=CS(=O)(=O)C2)cc1 (stereo not drawn)	11	0.6	0.9	38	0.22
CC(=O)[C@@H]1[C@@H]2C(=O)N(Cc3ccccc3)C(=O)[C@@H]2C2c3ccccc3C=CN21 (stereo partly drawn)	20	0.7	0.8	26	-1.8
COC(=O)c1cccnc1NC(=S)NNC(=O)c1ccncc1	25	0.2	0.7	84*	0.047
CC(=O)C1=C(O)CCC1=N	2	1	1	0	0.57
CN(Cc1ccccc1)C(=O)CCNS(=O)(=O)c1ccc2c(c1)oc(=O)n2C	17	0.5	0.8	49	0.16
COc1ccc(S(=O)(=O)N(C)CC(=O)N2CCC(C(N)=O)CC2)cc1	-31	1	1.3	-5	0.3
CCOC(=O)C(Oc1ccc2c(-c3ccc(OC)cc3)cc(=O)oc2c1C)c1ccccc1 (stereo not drawn)	78*	0.8	0.2	23	.
SMILES	CYP2C9 inhib	CYP2C19 activ	CYP2C9 activ	CYP2C19 inhib	Cav3 T inh
O=C(CCn1c(=O)oc2ccccc21)N1CCN(C(c2ccccc2)c2ccccc2)CC1	66*	1	0.3	4	.
Oc1ccc2oc3c(c2c1/C=N/n1cnnc1)CCCC3	63*	0.5	0.4	48	-0.47
COc1ccc(CNC(=O)c2ccc(N3CCC4(CC3)CC(c3ccc(Cl)cc3)=NO4)c(NC(=O)c3ccccc3)c2)cc1	.	.	.	.	0.016
O=C(O)c1ccccc1C(=O)N(Cc1ccccc1)Cc1ccccc1	25	0.8	0.7	21	-1.9
Cn1c(CCN2CCCCC2)nc2cc(NS(=O)(=O)c3ccc(Cl)cc3)ccc21	0	0.8	1	17	1.3
CCCCCCNC(=O)n1cc(F)c(=O)[nH]c1=O	.	.	.	.	-0.67
Cc1nc(SCC(=O)OCc2ccccc2)c(C#N)c(-c2ccccc2)c1C(=O)Nc1ccccc1	59*	0.8	0.4	19	-2.4
Cc1nc(C(=O)N(C)C)nn1-c1cc(Cl)ccc1Cl	-7	1.1	1.1	-14	0.0037
Cn1c(=O)c2c(nc(CN3CCN(c4ccc(F)cc4)CC3)n2Cc2ccccc2F)n(C)c1=O	-17	1.1	1.2	-8	-2.4
O=C(Nc1ccc2c(c1)OCO2)c1cnn2cccnc12	9	0.9	0.9	9	.
O=C(NCc1nnc2n1CCCCC2)c1ccc(Cl)cc1Cl	-38	1	1.4	-2	0.059
Cc1ccc(S(=O)(=O)NCCCOC(=O)Nc2ccncc2)cc1	100*	0.1	0	92*	0.72
CSc1nc(NCCOCCO)c2sc3nc(-c4ccco4)c4c(c3c2n1)CCC4	63*	0.7	0.4	27	.
Cc1ccc(S(=O)(=O)NCCNC(=O)N2CCOCC2)cc1	-42	1	1.4	-2	-1.1
Cc1cccc(NC(=S)NCc2ccc3c(c2)cc(C)n3C)c1C	.	.	.	.	-3.2
COc1ccc(C(=O)OCC(=O)Nc2ccc(F)c(F)c2F)cc1OC	-1	0.9	1	12	0.015
CCCCOC(=O)c1c(C)oc2ccc(NS(=O)(=O)c3ccc4c5c(cccc35)C(=O)N4)cc12	96*	0.3	0	66*	-5.8*
CCOC(=O)c1cccc(NC(=O)C(C)N2C(=O)c3ccccc3C2=O)c1 (stereo not drawn)	97*	0.4	0	57*	0.038
CCOC(=O)c1cc(C(=O)OCC)c2cc(Br)ccc2n1	64*	0.5	0.4	47	-3.1
COc1ccccc1N1CCN(C(=O)c2ccc3c(=O)n(Cc4ccco4)c(=S)[nH]c3c2)CC1	42	0.8	0.6	25	-3.9
c1ccc(-c2ccccc2OCCn2cncn2)cc1	-80	0	1.8	97*	0.062
CCC(C)C(=O)N1c2ccccc2C(=C2SC(C(=O)OC)=C(C(=O)OC)S2)C(=S)C1(C)C (stereo not drawn)	72*	0.2	0.3	76*	-2
COc1ccc(NC(=O)Cn2c(=O)n(CC(=O)NCc3ccco3)c(=O)c3ccccc32)cc1	9	1	0.9	0	-0.95
CCn1c(-c2ccccc2O)n[nH]c1=S	4	0.6	1	35	0.35
CCOC(=O)Cn1c(=O)n(Cc2ccco2)c(=O)c2ccc(C(=O)NCCc3ccccc3)cc21	49	0.7	0.5	27	-4.6*
SMILES	CYP2C9 inhib	CYP2C19 activ	CYP2C9 activ	CYP2C19 inhib	Cav3 T inh
O=C(NC1CCCCC1)C(c1ccccc1)N(Cc1ccc2c(c1)OCO2)C(=O)c1cnsn1 (stereo not drawn)	.	.	.	.	-7.5*
CC1C(=NO)C(C)C(c2ccccc2)NC1c1ccccc1 (stereo not drawn)	30	0	0.7	98*	-3.6
COC(=O)c1c[nH]n2c(=O)c(Cc3ccc(F)cc3Cl)c(C)nc12	71*	0.6	0.3	42	-2
CCOC(=O)/C(C#N)=C/c1ccc(-c2ccsc2C(=O)OC)o1	35	0.7	0.6	33	-7*
Cc1ccc(OCC(=O)c2ccc3c(c2)CCCC3)cc1C	-40	1	1.4	2	-0.53
CCN=C1SC(C(=O)Nc2ccccc2)CC(=O)N1CC (stereo not drawn)	-24	0.6	1.2	37	-0.13
CN(C(=O)c1ccc2c(c1)OCO2)C1(C(=O)NC2CCCC2)CCCCC1	33	0.9	0.7	9	0.022
OC1(c2ccccc2)C/C(=N\n2cnnc2)C=C1c1ccccc1 (stereo not drawn)	95*	0	0	99*	-3

Source: PubChem BioAssay (several laboratories)
